Bioassay records from PubChem BioAssay.
Shown are actives, neighbours in structure and some others; about 2% of the full set was active somewhere.
NPR2 activator = human GC-B receptor activators, primary screen, HEK293 GC-B cells, cGMP TR-FRET, EC30 CNP | 0% at EC30 CNP, 100% saturating CNP | activation, % at 10 µM | 370,000 compounds, 0.11% hits;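 active = activation at 10 µM reaching about 35% in either raw or pattern-adjusted values, limit read from the data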
NPR1 activator = GC-A stimulated cGMP production enhancers – HEK293 GC-A cells, cGMP TR-FRET, EC30 ANP, primary screen; Atrial natriuretic peptide receptor 1 (Homo sapiens), P16066; 370,000 compounds, 0.14% hits; activation, % at 10 µM; 0% at EC30 ANP, 100% saturating ANP; in the data active = activation above about 40%
FAS-TE inh = FAS thioesterase domain inhibitors, primary screen, biochemical, fluorescence intensity, uHTS | Fatty acid synthase (Homo sapiens), P49327 | recombinant FAS-TE, OMFH fluorogenic substrate, fluorescence endpoint | inhibition, % at 15 µM | 360,000 compounds, 0.67% hits;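 active = compounds whose normalised, plate-corrected inhibition of enzyme fluorescence in the single-dose primary screen is 50% or more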;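 also: 0% = DMSO with enzyme and 100% = substrate without enzyme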
ADAM10 inh = human ADAM10 inhibitors, primary screen, biochemical, QFRET, HTS; inhibition, % at 7 µM; recombinant ADAM10, EDANS/DABCYL FRET peptide cleavage, 3 h; 370,000 compounds, 0.62% hits;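 active = inhibition above a per-campaign cutoff equal to the mean of compounds falling between control-based bounds plus 3 SD, cut at about 20% in these data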;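 also: 0% = DMSO wells while the 100% control is not disclosed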
Target sequence (O14672 214-748 limits assumed): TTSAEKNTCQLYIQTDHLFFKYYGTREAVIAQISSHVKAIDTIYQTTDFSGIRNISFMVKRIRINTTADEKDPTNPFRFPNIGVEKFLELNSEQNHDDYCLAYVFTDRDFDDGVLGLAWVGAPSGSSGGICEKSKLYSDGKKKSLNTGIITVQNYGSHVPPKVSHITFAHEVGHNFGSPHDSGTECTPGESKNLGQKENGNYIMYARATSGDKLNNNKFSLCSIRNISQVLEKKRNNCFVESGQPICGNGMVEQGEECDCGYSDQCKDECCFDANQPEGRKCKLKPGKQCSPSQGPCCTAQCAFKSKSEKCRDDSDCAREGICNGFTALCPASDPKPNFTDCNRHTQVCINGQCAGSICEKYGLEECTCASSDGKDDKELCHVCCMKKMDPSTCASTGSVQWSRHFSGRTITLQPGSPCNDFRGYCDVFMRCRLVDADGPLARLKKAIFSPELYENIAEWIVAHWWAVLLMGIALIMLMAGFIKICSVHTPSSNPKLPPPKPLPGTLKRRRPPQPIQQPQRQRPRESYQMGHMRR
ADAM17 inh = ADAM17 inhibitors, primary screen, biochemical, QFRET. AID 720648, 2013. 370,000 compounds, 0.83% hits. Disintegrin and metalloproteinase domain-containing protein 17 (Homo sapiens), P78536. recombinant ADAM17, EDANS/DABCYL FRET peptide cleavage. inhibition, % at 6.95 µM;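 active = inhibition above the mean of compounds lying between control limits plus 3 SD, set per campaign, cut at about 8.5% in these data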;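 also: 0% = DMSO-only wells as the low control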
FAS-TE conf = FAS thioesterase domain inhibitors, confirmation, biochemical, fluorescence intensity, single concentration | AID 624325, 2012 | shares compounds with FAS-TE inh | recombinant FAS-TE, OMFH fluorogenic substrate | inhibition, % at 15 µM | 2,300 compounds, 45% hits;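 active = compounds inhibiting the enzyme by at least 50% at 15 µM in any one of the replicates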;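 also: 0% = enzyme with DMSO only and 100% = wells lacking enzyme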
* = called active by the depositor.

O=C(NCCc1cccc(Cl)c1)c1cc([N+](=O)[O-])ccc1Cl was read as NPR2 activator 2.6, NPR1 activator 5.7, FAS-TE inh 63.6*, ADAM10 inh 0.2, ADAM17 inh -3.0 and FAS-TE conf 46.2.
Screening COc1ccc(-c2cnnn2-c2ccc(NC(=O)c3ccc(S(=O)(=O)N4CCCCC4)cc3)cc2)cc1OC returned NPR2 activator 0.8, NPR1 activator 0.6, FAS-TE inh 87.5*, ADAM10 inh 14.7, ADAM17 inh 7.9 and FAS-TE conf 5.8.
For Nc1[nH]c(C(=O)c2ccc(Br)cc2)c(-c2ccc3ccccc3c2)c1C(=O)NCCc1c[nH]c2ccccc12 the results were NPR2 activator -0.1, NPR1 activator -3.3, ADAM10 inh -13.0 and ADAM17 inh 0.7.
Screening COc1ccc(C)cc1S(=O)(=O)N(CC(=O)Nc1cc([N+](=O)[O-])ccc1C)c1ccc(C)c(C)c1 returned NPR2 activator -2.0, NPR1 activator -3.4, FAS-TE inh 65.1*, ADAM10 inh 13.8, ADAM17 inh 4.8 and FAS-TE conf 19.2.
For CN1CCN(c2ccc([N+](=O)[O-])cc2/C=N/NC(=O)c2ccc(F)cc2)CC1 the results were NPR2 activator 3.0, NPR1 activator 1.5, FAS-TE inh 51.8*, ADAM10 inh -2.8, ADAM17 inh -0.2 and FAS-TE conf 50.6*.
Screening Cc1ccc(-c2nnc3ccc(SCC(=O)N4CCCc5ccccc54)nn23)cc1 returned NPR2 activator -1.6, NPR1 activator 1.1, FAS-TE inh 73.7*, ADAM10 inh -4.5, ADAM17 inh -4.7 and FAS-TE conf 70.0*.
For CCCCN(C)C(=O)CNc1nnnn1-c1ccccc1 the results were NPR2 activator 0.2, NPR1 activator 2.6, ADAM10 inh 0.6 and ADAM17 inh -1.0.
Screening CN(C)S(=O)(=O)c1ccc2c(c1)C(=O)c1cc(S(=O)(=O)N(C)C)ccc1CC2 returned NPR2 activator 2.3, NPR1 activator -1.6, FAS-TE inh 78.9*, ADAM10 inh -1.4, ADAM17 inh -1.3 and FAS-TE conf 93.6*.
O=C(O)c1cc(-c2ccc(/C=N/NC(=S)Nc3ccccc3)o2)ccc1Cl was read as NPR2 activator -4.9, NPR1 activator -2.6, FAS-TE inh 50.2*, ADAM10 inh -60.8, ADAM17 inh -20.1 and FAS-TE conf 54.8*.
`Cc1nn(C)cc1C(C(=O)NC1CCCCC1)N(C(=O)Cc1cccs1)c1ccc(C(C)C)cc1` (centres undefined) gave NPR2 activator -3.2, NPR1 activator -7.5, FAS-TE inh 60.9*, ADAM10 inh -6.2, ADAM17 inh -1.9 and FAS-TE conf 59.3*.
O=C(NCCc1ccccc1)OCc1cn(-c2ccc(F)cc2)nn1 was read as NPR2 activator 0.7, NPR1 activator -1.8, ADAM10 inh -8.0 and ADAM17 inh -8.2.
Screening Cc1c(C(=O)Nc2cccc(Cl)c2)oc2ccc(S(=O)(=O)N3CCC4(CC3)OCCO4)cc12 returned NPR2 activator -2.4, NPR1 activator -2.5, FAS-TE inh 65.6* and FAS-TE conf 1.0.
Screening Cc1ccc(NC(=S)N=Nc2c(O)n(C)c3ccc(S(=O)(=O)N4CCOCC4)cc23)cc1 returned NPR2 activator 1.6, NPR1 activator 8.8, FAS-TE inh 58.9*, ADAM10 inh 11.2, ADAM17 inh -1.7 and FAS-TE conf 27.5.
Screening COc1ccc2c(c1)C(=O)N1[C@H]3c4cc(Br)ccc4OC[C@@H]3[C@H](c3ccccc3)[C@]1(C)C(=O)N2 returned FAS-TE inh 78.1* and FAS-TE conf 41.0*.
`COc1ccccc1C(=O)/C=C/c1ccc(N2CCCCC2)c([N+](=O)[O-])c1` gave NPR2 activator 4.6, NPR1 activator 4.6, FAS-TE inh 10.5, ADAM10 inh -1.7 and ADAM17 inh 2.4.
Cc1cccc(NC(=S)N=Nc2c(O)n(C)c3ccc(S(=O)(=O)N4CCOCC4)cc23)c1 was read as NPR2 activator -3.3, NPR1 activator -3.9, FAS-TE inh 58.9*, ADAM10 inh 1.9, ADAM17 inh -3.3 and FAS-TE conf 24.3.
O=C(CN1CCSC1=NCc1ccccc1)c1ccc(Cl)c(Cl)c1 was read as NPR2 activator -5.2, NPR1 activator -7.1, FAS-TE inh 53.9*, ADAM10 inh 11.2, ADAM17 inh 4.2 and FAS-TE conf 41.1.
`O=S(=O)(c1ccccc1)n1c(CN2CCOCC2)nc2ccccc21` gave NPR2 activator -8.8, NPR1 activator -0.8, ADAM10 inh -3.2 and ADAM17 inh 0.2.
For N#Cc1ccc(/C=C2\CC3(OC(=O)c4cccc(F)c4)CCCN2C3)cc1 (centres undefined) the results were NPR2 activator -5.3, NPR1 activator -2.2, ADAM10 inh 0.8 and ADAM17 inh -0.1.
For CC(C)C[C@H]1C(=O)N2CCC[C@H]2[C@]2(O)O[C@](NC(=O)[C@@H]3C=C4c5cccc6[nH]c(Br)c(c56)CC4N(C)C3)(C(C)C)C(=O)N12 (some centres undefined) the results were NPR2 activator -1.0, NPR1 activator 6.2, FAS-TE inh 75.6*, ADAM10 inh -68.4, ADAM17 inh -19.8 and FAS-TE conf 24.3.
COc1cccc(CNS(=O)(=O)c2cc3c(cc2Br)CC(C)N3C(C)=O)c1 (centres undefined) was read as NPR2 activator 0.2, NPR1 activator 3.2, ADAM10 inh -0.6 and ADAM17 inh 0.4.
Screening COc1ccc(/C=C/C(=O)Nc2cc(S(=O)(=O)N3CCOCC3)ccc2N2CCCC2)cc1OC returned NPR2 activator 3.4, NPR1 activator 2.4, FAS-TE inh 2.5, ADAM10 inh 1.0 and ADAM17 inh 2.3.
`CC(C)(C)C(=O)Nc1ccc(C(=O)N/N=C/c2ccccc2OC(=O)c2ccc(Cl)cc2)cc1` gave NPR2 activator 3.5, NPR1 activator -1.9, FAS-TE inh 75.8*, ADAM10 inh 4.5, ADAM17 inh 7.2 and FAS-TE conf 12.5.
`C=CCNC(=O)N1C2=NC(C(=O)OC)=C(C(=O)OC)[C@@H]3N(Cc4ccccc4)c4ccccc4[C@]23C[C@H]1C(=O)OC` gave NPR2 activator -11.1, NPR1 activator -4.9, FAS-TE inh 6.0, ADAM10 inh -0.8 and ADAM17 inh -1.2.
